# Bioassay records from PubChem.
# LANA DNA inh: inhibitors of KSHV C-LANA binding to DNA, primary screen, biochemical, fluorescence polarization, FAM-LBS DNA, MBP-C-LANA, single point | 340,000 tested, 0.078% active | inhibition, % at 9 µM | AID 504423, 2011 | Kaposi's sarcoma herpesvirus LANA C-terminal domain (residues 932-1162) DNA binding;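 active means highest replicate inhibition at or above 60% at 9 µM, even if other replicates fall short; inactive means all replicates below 60% inhibition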;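 further: 0% = neutral control wells and 100% = 4 µM acridine orange control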
# eLon inh: inhibitors of E. coli Lon protease, primary screen, biochemical, fluorescence polarization; purified E. coli Lon protease; 360,000 tested, 0.42% active; inhibition, % at 7.94 µM; in the data active means inhibition above about 13%, passing the limit was not always enough;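 further: 0% = enzyme with probe and DMSO and 100% = no enzyme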
# Keap1 Nrf2 FP: Keap1-Nrf2 protein-protein interaction inhibitors, primary screen, biochemical, fluorescence polarization, single point | Keap1 Kelch-Nrf2 peptide fluorescence polarization, 1536-well | Kelch-like ECH-associated protein 1 (Homo sapiens), Q14145 | 340,000 tested, 0.15% active | inhibition, % at 9.4 µM; in the data active means inhibition above about 12%; inconclusive means no clear call, values can overlap the other calls; inactive means below about 7.3%;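 further: human Keap1 Kelch domain with fluorescein labeled Nrf2 9mer peptide probe; 0% = neutral control wells and 100% = peptide positive control; higher means more block of Keap1 binding to Nrf2 peptide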
# Target sequence (Q14145 whole entry, looked up, the tested form may be a part): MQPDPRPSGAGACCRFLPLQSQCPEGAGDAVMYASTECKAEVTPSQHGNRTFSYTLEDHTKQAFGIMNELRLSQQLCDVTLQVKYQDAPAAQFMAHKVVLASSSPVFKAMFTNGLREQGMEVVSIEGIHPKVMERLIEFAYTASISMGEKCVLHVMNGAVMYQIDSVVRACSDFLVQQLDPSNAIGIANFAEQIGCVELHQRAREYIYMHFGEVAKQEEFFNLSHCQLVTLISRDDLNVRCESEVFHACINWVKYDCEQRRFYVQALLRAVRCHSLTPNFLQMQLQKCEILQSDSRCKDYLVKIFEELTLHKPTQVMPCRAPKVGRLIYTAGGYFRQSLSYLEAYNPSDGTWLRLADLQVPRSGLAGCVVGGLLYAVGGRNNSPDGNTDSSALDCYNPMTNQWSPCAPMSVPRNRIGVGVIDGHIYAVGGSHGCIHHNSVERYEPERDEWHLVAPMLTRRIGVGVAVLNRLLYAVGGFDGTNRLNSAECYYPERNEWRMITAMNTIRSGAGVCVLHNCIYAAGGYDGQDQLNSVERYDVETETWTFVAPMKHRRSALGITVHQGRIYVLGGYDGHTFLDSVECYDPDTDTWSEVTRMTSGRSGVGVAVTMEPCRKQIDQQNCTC
# RTF Ca sens inh: cardiac RTF calcium sensitivity inhibitors, primary screen, biochemical, IANBD-TnC fluorescence, EC70 calcium; Troponin I, cardiac muscle (Homo sapiens) + Troponin T, cardiac muscle (Homo sapiens) + …; IANBD-labeled cardiac RTF, Ca2+ fluorescence; inhibition, % at 7.15 µM; 340,000 tested, 0.12% active;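 active means inhibition above the mean inhibition of all tested compounds plus 3 SD, cut at about 17% in these data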;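 further: assay run at fixed EC70 calcium of 1.6 mM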
# cardiac RTF act: cardiac RTF calcium sensitivity activators, primary screen, biochemical, IANBD-TnC fluorescence, EC20 calcium | Troponin I, cardiac muscle (Homo sapiens) + Troponin T, cardiac muscle (Homo sapiens) + … | IANBD-labeled TnC RTF fluorescence at EC20 calcium; 0% EC20 calcium, 100% full calcium | activation, % at 7.2 µM | 340,000 tested, 0.24% active;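 active means activation above the mean over all tested compounds plus 3 SD, cut at about 30% in these data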;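 further: rise in fluorescence read as greater calcium sensitivity of cardiac thin filaments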
# RTF Ca inh conf: cardiac RTF calcium sensitivity inhibitors, confirmation, biochemical, fluorescence readout; shares compounds with RTF Ca sens inh; reconstituted cardiac thin filaments; inhibition, % at 7.15 µM; 360 tested, 8% active; AID 504635, 2011; in the data active means inhibition above about 18%
# DNA intercal 2: DNA intercalator detection, dose response, counter-screen for C-LANA DNA-binding inhibitor project, biochemical, dry powder | shares compounds with LANA DNA inh | Acridine orange-DNA displacement, fluorescence polarization | AC50, µM (titrated, usually from 35 µM), inactives show top-dose activity change, negative = inhibition | 20 tested, under 10 active | AID 588364, 2011;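 active means signal drop with an AC50 no more than ten times the top valid dose; inconclusive means flat curve with 30 to 70% inhibition, or poor fit; inactive means no drop, flat response, or AC50 above the limit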
# Keap1 TSA: Keap1 Kelch domain binders by thermal stabilisation, dose response, biophysical, thermal shift, RT-PCR instrument, cherry-pick; shares compounds with Keap1 Nrf2 FP; delta Tm; stronger effect = higher value; max delta Tm, degrees C; 400 tested, 8% active; AID 651823, 2012; in the data active means max delta Tm above about 0.48 degrees C
# Sypro dye melt: Sypro Orange dye melt without protein, dose response, artefact control for Keap1-Nrf2 interaction inhibitor project, biochemical, thermal shift counterscreen, cherry-pick. shares compounds with Keap1 Nrf2 FP. Sypro Orange dye-only thermal melt, no protein, delta Tm; top dose 26 µM. delta Tm, degrees C (concentration not given with the values). 140 tested, under 10 active;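 active means at highest dose tested, delta Tm positive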
# eLon confirm: E. coli Lon protease inhibitor retest, confirmation, biochemical, fluorescence polarization; shares compounds with eLon inh; purified E. coli Lon; 1,400 tested, 31% active; inhibition, % at 7.94 µM; in the data active means inhibition above about 16%;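 further: 0% = enzyme with probe and DMSO and 100% = no enzyme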
# * = called active by the depositor; ? = inconclusive; · = not tested or not shown. This is a sample that favours compounds with a hit; in the whole collection about 0.82% have one here.
SMILES,LANA DNA inh,eLon inh,Keap1 Nrf2 FP,RTF Ca sens inh,cardiac RTF act,Keap1 TSA,others
CC(=O)NC(C)(c1ccccc1)c1nc(-c2cnc3ccccc3c2)cs1 (stereo not given),·,4,·,·,·,·,
O=C(NC1CCCC1)c1cccc2c1C(=O)c1ccc(N3CCCCC3)cc1S2(=O)=O,23,-22,3,-4,4,·,
CN(NC(=O)COc1ccccc1)C1=NS(=O)(=O)c2ccccc21,-6,0,·,30*,3,·,RTF Ca inh conf=-3
O=C(COc1ccc(Br)cc1Cl)NC(=S)N1CCc2ccccc21,1,-4,1,-9,-4,·,
CCC1(c2ccccc2)NC(=O)N(CC(=O)Nc2ccc3c(c2)CCC3)C1=O (stereo not given),·,-9,·,·,·,·,
Cc1ccc(S(=O)(=O)N2C[C@@H](C)[C@]3(C2)[C@H](O)[C@H](OC(=O)Nc2cccs2)C[C@H]2C(=O)N(c4ccccc4)C(=O)[C@H]23)cc1,·,5,·,·,·,·,
CCOC(=O)c1cc(OC)c2cccc(CN3CCC(C)(C(=O)NCCOC)C3)c2c1 (stereo not given),·,97*,·,·,·,·,eLon confirm=46*
CCCCC(=O)NCc1ccc2c(c1)cc(C)n2C,-1,11,0,-6,-3,·,
CCOC(=O)C1=C[C@@H](C(C)(C)C)N(S(=O)(=O)c2ccc(C)cc2)[C@H]1c1ccc(Cl)c(Cl)c1,·,-7,·,·,·,·,
Cc1ccccc1S(=O)(=O)NC(=O)C1(C)CCN1C(=O)CC(c1ccccc1)c1ccccc1 (stereo not given),·,-4,·,·,·,·,
COc1ccc(OC)c(NC(=O)Nc2nc(C(N)c3ccccc3Cl)cs2)c1 (stereo not given),·,-1,·,·,·,·,
CCCC1C2CN(C(C)C)CC=C2C(C#N)=C(N)C1(C#N)C#N (stereo not given),45,59*,20*,-52,52*,-0.16,Sypro dye melt=-26;eLon confirm=18*
CC(C)(C)C1CCc2c(C(=O)NNC(=O)CCCC(=O)O)csc2C1 (stereo not given),0,-12,1,17*,-3,·,RTF Ca inh conf=0
COc1ccccc1NC(=O)C(C)OC(=O)C1COc2ccccc2O1 (stereo not given),10,2,22*,-9,15,-0.1,
Nc1nc(SCC(=O)Nc2cc(C(F)(F)F)ccc2N2CCOCC2)n[nH]1,0,1,14*,-8,2,-0.07,Sypro dye melt=-27
CCC(=O)c1cn(CC(=O)Nc2ccc(OC)cc2)c2ccccc12,26,-13,55*,-5,2,0.01,
O=C1NC(=O)/C(=C/c2ccc(-c3cc(C(=O)O)ccc3Cl)o2)S1,5,-10,0,-4,0,·,
CC[C@H](C)[C@H](NC(=O)OCc1ccccc1)C(=O)OCC(=O)N1CCN(c2ccc(F)cc2)CC1,13,-6,26*,-11,3,-0.12,Sypro dye melt=-26
COc1ccc(NC(=O)c2cc(C3CCCCN3S(=O)(=O)c3ccc(F)cc3F)on2)c(C)c1 (stereo not given),·,11,·,·,·,·,
O=C1c2ccccc2C(c2nc3ccccc3[nH]2)N1c1ccccn1 (stereo not given),·,-12,·,·,·,·,
O=C1c2ccccc2CCC12OC2c1ccc([N+](=O)[O-])cc1 (stereo not given),·,4,·,·,·,·,
CC1=CC(=C2N=C(c3ccccc3)OC2=O)C=C(C)O1,1,39*,17*,-6,2,-0.13,
CC1(C)[C@@H](O[C@H]2O[C@H](C(=O)O)[C@@H](O)[C@H](O)[C@H]2O[C@@H]2O[C@H](C(=O)O)[C@@H](O)[C@H](O)[C@H]2O)CC[C@]2(C)[C@H]3C(=O)C=C4[C@@H]5C[C@@](C)(C(=O)O)CC[C@]5(C)CC[C@@]4(C)[C@]3(C)CC[C@@H]12,·,·,·,·,·,·,DNA intercal 2=-5%
Cc1ccc(CNC(=O)Nc2ccc(Cl)cc2)cc1,1,-4,-4,4,9,·,
O=c1[nH]c(=S)[nH]c2c1C(c1ccc(Br)cc1)c1c([nH]c(=S)[nH]c1=O)O2,112*,32*,45*,69*,-51,-0.12,RTF Ca inh conf=1;Sypro dye melt=-26;eLon confirm=-49
SMILES,LANA DNA inh,eLon inh,Keap1 Nrf2 FP,RTF Ca sens inh,cardiac RTF act,Keap1 TSA,others
CC(C)c1nnc(N2C(=O)C(O)=C(C(=O)c3cccs3)C2c2ccccc2)s1 (stereo not given),35,34*,20*,-46,25,-0.16,eLon confirm=80*
Cc1ccc2cc(C(c3nnnn3C3CCCC3)N(Cc3ccccc3)Cc3ccco3)c(=O)[nH]c2c1 (stereo not given),0,-6,0,0,1,·,
O=C(O)c1[nH]c2ccccc2c1C(c1cc(Cl)cc([N+](=O)[O-])c1O)c1c(C(=O)O)[nH]c2ccccc12,10,28*,-1,22*,-23,·,RTF Ca inh conf=7;eLon confirm=19*
O=C1C=CC(=O)c2c(O)c(N3CCN(CCOCCO)CC3)c(Br)c(O)c21,10,126*,25*,5,-1,0.08,eLon confirm=114*
O=C(C1=C(O)C(=O)N(CCc2ccccc2)C1c1ccncc1)c1cc2ccccc2o1 (stereo not given),1,-4,-2,1,6,·,
COc1cccc(CN2CCC2(C)C(=O)Nc2cccc(Oc3ccccc3)c2)c1F (stereo not given),·,-17,·,·,·,·,
O=C(C[C@H]1C/C=C\CC[C@H](Cc2ccc(F)cc2)C(=O)OC[C@H]2CCCN2C1=O)N[C@H](CO)Cc1ccccc1,-2,-4,-1,-4,1,·,
O=C(C[n+]1ccc2ccccc2c1)c1cccc2ccccc12,0,-10,1,-13,0,·,
CC(=O)c1c(Cl)nc2cccc3c2c1-c1ccccc1C3=O,5,24*,-2,-15,3,·,eLon confirm=28*
COc1ccc2occ(C(=O)c3coc4ccc(O)c(CN(C)C)c34)c2c1,2,3,3,-8,1,·,
O=C(Cc1cccc2c(=O)cc(-c3ccccc3)oc12)OCCN1CCOCC1,·,-3,·,·,·,·,
O=C(c1cccnc1Nc1ccccc1F)N1CCOCC1,2,-4,-3,-5,0,·,
